Data reported in the supplement of paper PMC6555819.

Columns and labels:
Assay in all cases: PBM binding z-score (relative to random genomic background probes); higher = stronger binding; sequences stand for … in GC…GCGATTGACAGCGTAGAATGAAGG
[1] = system: FXR:RXRa (NR concentration 270 nM, RXRa partner concentration 90 nM)
In short: (§1)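 Binding z-scores were set against random background probes. The data came from custom Agilent 4×180K protein-binding microarrays carrying double-stranded probes with 34-nt variable regions, incubated 1 h with ligand-free nuclear receptor dimers. Partner-specific antibodies detected binding, and scanned fluorescence was regression-normalized.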

[2] = system: LXRa:RXRa (NR concentration 270 nM, RXRa partner concentration 90 nM)
In short: as §1

[3] = system: LXRa homodimer (NR concentration 270 nM)
In short: as §1

[4] = system: LXRb:RXRa (NR concentration 270 nM, RXRa partner concentration 90 nM)
In short: as §1

[5] = system: LXRb homodimer (NR concentration 270 nM)
In short: as §1

[6] = system: PPARa:RXRa (NR concentration 270 nM, RXRa partner concentration 90 nM)
In short: as §1

[7] = system: PPARg:RXRa (NR concentration 180 nM, RXRa partner concentration 90 nM)
In short: as §1

[8] = system: PPARg:RXRa 270nM:90nM, anti-RXR (NR concentration 270 nM, RXRa partner concentration 90 nM)
In short: as §1

[9] = system: PPARg:RXRa 30nM:10nM, anti-RXR (NR concentration 30 nM, RXRa partner concentration 10 nM)
In short: as §1

[10] = system: PPARg:RXRa 90nM:30nM, anti-RXR (NR concentration 90 nM, RXRa partner concentration 30 nM)
In short: as §1

[11] = system: PPARg:RXRa DBDmut IVT, anti-RXR (DBD mutation: RXRa K156A/R161A, NR concentration 270 nM, RXRa partner concentration 90 nM)
In short: as §1

[12] = system: PPARg:RXRa IVT, anti-PPARg (NR concentration 270 nM, RXRa partner concentration 90 nM)
In short: as §1

[13] = system: PPARg DBDmut:RXRa IVT, anti-PPARg (DBD mutation: PPARg1 K132A/R137A, NR concentration 270 nM, RXRa partner concentration 90 nM)
In short: as §1

[14] = system: PPARg DBDmut IVT, anti-PPARg (DBD mutation: PPARg1 K132A/R137A, NR concentration 270 nM)
In short: as §1

[15] = system: PPARg homodimer (NR concentration 180 nM)
In short: as §1

[16] = system: PXR:RXRa (NR concentration 270 nM, RXRa partner concentration 90 nM)
In short: as §1

[17] = system: PXR homodimer (NR concentration 270 nM)
In short: as §1

[18] = system: RARa:RXR (NR concentration 270 nM, RXRa partner concentration 90 nM)
In short: as §1

[19] = system: RARa homodimer (NR concentration 270 nM)
In short: as §1

[20] = system: RARb:RXRa (NR concentration 270 nM, RXRa partner concentration 90 nM)
In short: as §1

Sequence | PBM binding z-score [1] | PBM binding z-score [2] | PBM binding z-score [3] | PBM binding z-score [4] | PBM binding z-score [5] | PBM binding z-score [6] | PBM binding z-score [7] | PBM binding z-score [8] | PBM binding z-score [9] | PBM binding z-score [10] | PBM binding z-score [11] | PBM binding z-score [12] | PBM binding z-score [13] | PBM binding z-score [14] | PBM binding z-score [15] | PBM binding z-score [16] | PBM binding z-score [17] | PBM binding z-score [18] | PBM binding z-score [19] | PBM binding z-score [20]
TCGGCTAGGTCAGTTGGTCAGCTAACGAGCTGCC | 1.1 | 0.58 | -0.132 | 0.27 | -0.753 | 1.48 | 0.0282 | 1.28 | 0.913 | 1.11 | 1.62 | 1.9 | -0.718 | -0.778 | 0.3 | 0.186 | -0.113 | 0.266 | -0.561 | 3.52
CAGACTAGGTCAAGAGGTCAAAGTCCGCTTCCCG | 7.03 | 6.1 | 5.88 | 5.69 | 1.64 | 6.29 | 8.59 | 7.74 | 5.99 | 7.54 | 7.08 | 7.26 | 0.894 | 0.414 | 5.61 | 6.21 | 1.93 | 7.55 | 0.913 | 5.39
CCGACTGGGGCAAGGTTACCCTAACGCACAGCCA | 0.301 | 0.334 | -0.217 | 0.52 | -1.15 | 1.88 | 2.75 | 3.18 | 0.752 | 2.75 | 2.55 | 3.74 | -0.273 | -0.891 | 0.107 | 0.232 | -0.208 | 0.791 | -0.576 | 1.58
ATATGTAGGTTAAGGGTAATTCAGGTTGGTTCGC | 1.39 | 2.14 | 1.04 | 1.72 | 0.767 | 4.6 | 8.65 | 7.77 | 8.77 | 8.33 | 7.67 | 7.16 | 1.52 | 1.87 | 2.15 | 1.74 | 1.44 | 1.63 | 2.31 | 1.69
TAGCCTAGGTCATTGGGCCAGTATCGTACGCATC | 4.61 | 3.37 | 0.842 | 2.55 | 0.185 | 3.85 | 3.26 | 3.52 | 0.601 | 2.34 | 2.91 | 3.95 | 0.593 | -0.521 | 1.11 | 1.68 | -0.331 | 2.39 | 0.0894 | 3.85
ATACCAAGGTGATCGTGAAGTCGTTGATACTAAC | 0.402 | 0.225 | 0.0745 | 0.448 | -0.0277 | 0.429 | 0.37 | 0.481 | -0.0865 | 0.2 | 0.462 | 1.26 | 0.643 | 0.615 | 0.766 | 0.468 | -0.0567 | 0.548 | 0.427 | 0.582
